Some of the results follow. Calls of active or inactive are those of the source.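 The calls were made as follows: active = inhibition at 10 µM of 30% or more; inconclusive = no clear call, values can overlap the other calls; inactive = inhibition at 10 µM under 30%.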
These compounds were tested against DNA polymerase beta (Homo sapiens) (UniProt P06746) (assay: Inhibitors of DNA Polymerase Beta: Hit Validation in Radiolabeled Extension Assay). Conditions: radiolabeled primer extension gel assay, phosphorimager; at 10 µM; hits give high values.
From the text: The base excision repair system in human cells is a target for therapeutic modulation of the response to irradiation treatment and DNA-damaging drugs. A key enzyme in this system is the bi-functional DNA polymerase known as DNA polymerase Beta (Pol Beta). […] Using an integrated approach involving discovery of small molecule probes for Pol Beta via HTS and medchem optimization in collaboration with the NIH Chemical Genomics Center, validation by crystallography and kinetics along with cell-based validation experiments, we will test the hypothesis that base excision repair can be strategically modulated in human cells by targeting Pol Beta. Thus, we anticipate the Pol Beta-specific probes emerging from this research will serve as starting points in the development of clinical agents for use in downregulation of DNA base excision repair during therapeutic interventions against cancer. This assay is an orthogonal follow-up assay that looks at radiolabeled primer extension and was carried out by the assay provider. NIH Chemical Genomics Center [NCGC] NIH Molecular Libraries Probe Centers Network [MLPCN] […]
A primer oligonucleotide is 5'-32P end-labeled using T4 polynucleotide kinase and 32P-[ATP]. […] Percent extension of substrate to product is measured using standard, quantitative phosphoimager analysis.
With O=C(Nc1ccc(S(=O)(=O)Nc2nccs2)cc1)c1cc(-c2ccncc2)nc2ccccc12 the inhibition was 96.4% (active).

Reference: PubChem BioAssay AID540325 (National Center for Advancing Translational Sciences (NCATS), 2011)
